Screening data as filed in PubChem BioAssay.
Shown are actives, neighbours in structure and some others; about 2.7% of the full set was active somewhere.
PAFAH2 inh = inhibitors of human PAFAH2; Q99487; recombinant PAFAH2, FP-rhodamine activity probe, fluorescence polarization; inhibition, % at 3.39 µM; 0.99% of 340,000 active; AID 492956;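 active = inhibition above the mean over all tested compounds plus 3 SD, cut at about 30% in these data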;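 note: inhibitors block probe labeling of enzyme so polarization drops; 0% = enzyme with DMSO and 100% = wells lacking PAFAH2 protein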
TCR CD3 inh = blocks the human TCR-CD3 interaction | TAMRA-labeled TCR probe fluorescence, biochemical | inhibition, % at 9.4 µM | 0.37% of 360,000 active | AID 651800;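 note: recombinant mutant TCR 2C K166C tagged with TAMRA read by polarization; 0% = receptor in buffer alone and 100% = receptor with positive control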
PAFAH1B2 FP inh = PAFAH1B2 (human) inhibition. P68402. recombinant PAFAH1B2, FP-rhodamine activity probe, fluorescence polarization. inhibition, % at 3.39 µM. 1.2% of 340,000 active. AID 492953;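 active = inhibition above the mean of all tested compounds plus 3 SD, cut at about 24% in these data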;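 note: 0% = enzyme with DMSO and 100% = wells lacking PAFAH1B2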
Target sequence (P68402 whole entry, looked up): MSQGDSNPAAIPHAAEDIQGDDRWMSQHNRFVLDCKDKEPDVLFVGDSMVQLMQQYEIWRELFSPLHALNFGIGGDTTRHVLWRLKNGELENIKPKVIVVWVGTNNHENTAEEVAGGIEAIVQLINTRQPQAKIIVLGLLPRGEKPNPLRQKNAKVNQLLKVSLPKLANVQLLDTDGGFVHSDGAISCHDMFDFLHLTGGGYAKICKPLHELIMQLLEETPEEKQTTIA
PAFAH1B3 inh = inhibitors of human PAFAH1B3; recombinant PAFAH1B3, FP-rhodamine probe, fluorescence polarization; inhibition, % at 3.39 µM; Q15102; 0.28% of 340,000 active;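 active = inhibition above the screen-wide average of all tested compounds plus 3 SD, cut at about 25% in these data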;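 note: 0% = enzyme with DMSO only and 100% = wells lacking PAFAH1B3 protein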
Target sequence (Q15102 whole entry, looked up): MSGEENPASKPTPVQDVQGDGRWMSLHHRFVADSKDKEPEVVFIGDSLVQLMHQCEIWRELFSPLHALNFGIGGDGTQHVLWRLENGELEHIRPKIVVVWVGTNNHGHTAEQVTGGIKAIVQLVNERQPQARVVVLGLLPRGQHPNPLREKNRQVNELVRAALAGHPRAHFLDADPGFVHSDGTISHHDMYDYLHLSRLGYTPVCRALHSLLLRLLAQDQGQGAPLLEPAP
pPAFAH FP inh = inhibitors of human plasma PAF acetylhydrolase (pPAFAH); Q13093; recombinant pPAFAH, FP-rhodamine probe fluorescence polarization; inhibition, % at 3.39 µM; 1.5% of 330,000 active; AID 463082;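 active = inhibition above the mean inhibition across the screen plus 3 SD, cut at about 25% in these data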;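 note: inhibitors block binding of the rhodamine activity-based probe so polarization drops; 0% = enzyme with DMSO and 100% = wells lacking pPAFAH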
BSA TAMRA ctr = counter-screen for TCR-CD3 interaction inhibitors: BSA probe; 10% of 1,200 active; shares compounds with TCR CD3 inh; inhibition, % at 9.4 µM; TAMRA-labeled BSA probe fluorescence counterscreen; AID 652035; in the data active = inhibition above about 23%;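 note: 0% = buffer low control and 100% = reference high control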
TCR-CD3 conf = TCR-CD3 interaction inhibition, confirmation; 48% of 1,200 active; TAMRA-labeled TCR probe fluorescence binding assay; inhibition, % at 9.4 µM; shares compounds with TCR CD3 inh
The depositor's hits bear a star; . = no result given. Cut-off read from the data, not from the text of the source, unless noted: active = inhibition above about 19%; inactive = the rest.

SMILES	PAFAH2 inh	TCR CD3 inh	PAFAH1B2 FP inh	PAFAH1B3 inh	pPAFAH FP inh	BSA TAMRA ctr	TCR-CD3 conf
Cc1ccc(NCC(=O)Nc2ccc(F)c(Cl)c2)cc1S(=O)(=O)N1CCOCC1	.	-1	.	.	.	.	.
C/C(=N\NC(=O)COc1ccccc1-c1ccccc1)c1ccc(O)cc1O	10	19*	9	15	13	-12	29*
CCOC(=O)c1cc(-c2cccnc2)nn1-c1ccccc1	1	2	1	18	-1	.	.
COc1cc(Br)cc2cc(C(=O)N3CCN(C(=O)c4ccco4)CC3)c(=O)oc12	14	20*	5	8	9	3	19*
CCOc1cccc(/C=N/NC(=S)Nc2cc(S(=O)(=O)N3CCOCC3)ccc2N2CCOCC2)c1O	18	21*	3	10	9	-2	3
CN(C)CCCNC(=O)c1ccc(-c2cc3nc(NCc4cccnc4)n(C)c(=O)c3s2)cc1	.	5	.	.	.	.	.
O=C(CN1C(=O)NC2(CCCCC2)C1=O)Nc1cccc(Cl)c1Cl	0	-8	7	5	5	.	.
O=C(COC(=O)c1ccccc1)NCc1ccco1	13	1	1	5	3	.	.
C=CCn1c(O)c(N=NC(=O)CNC(=O)/C=C/c2ccco2)c2ccccc21	3	23*	-2	5	13	-5	20*
CCOc1ccc(-c2cc(C(=O)Nc3ccc(F)cc3)[nH]n2)c(C)c1	.	5	.	.	.	.	.
Cc1cccc(/C=N/NC(=O)c2c(-c3ccccc3)noc2C)c1O	9	24*	6	24	6	-7	18
O=c1[nH]c(C(Cl)Cl)nc2sc3c(c12)CCN(Cc1ccccc1)C3	13	25*	16	4	19	-4	15
CCC(=O)NC(=S)NNC(=O)c1ccc(OC)cc1	-7	20*	1	4	3	-3	6
COc1ccccc1NC(=O)C(C)OC(=O)C(C)SCC(=O)Nc1ccc(C)cc1 (stereo unspecified)	5	-2	6	-1	.	.	.
O=C(NNC(=S)NC(=O)c1cccc([N+](=O)[O-])c1)c1ccc(O)cc1	11	20*	5	5	1	-2	34*
COc1ccc(C(=O)NC(=S)NNC(=O)c2cccnc2)cc1	-2	24*	5	14	8	-1	18
Nc1ccc2nc(CCc3ccccc3)[nH]c2c1	9	0	7	15	7	.	.
COc1cccc(/C=C2\SC(=S)N(CCC(=O)NNC(=O)c3ccccc3OC)C2=O)c1	7	41*	3	3	8	1	22*
Cc1ccc2nc(-c3ccc(O)c(O)c3)cn2c1	7	54*	6	1	8	-3	28*
C/C(=N/NC(=O)CNC(=O)C1COc2ccccc2O1)c1ccc([N+](=O)[O-])cc1 (stereo unspecified)	-5	1	3	2	4	.	.
COC(=O)CNC(=O)COC(=O)c1ccc(OC)c([N+](=O)[O-])c1	-6	2	3	10	-2	.	.
Nc1nc2c(ncn2[C@@H]2O[C@H](C(=O)NCCc3c[nH]c4ccccc34)[C@@H](O)[C@H]2O)c(=O)[nH]1	.	-8	.	.	.	.	.
CC(=O)N1CCN(C(=O)c2ccc(Cl)c(S(=O)(=O)N3CCc4ccccc43)c2)CC1	-3	1	1	-6	5	.	.
Cn1c(=O)c(NC2CCCCC2)c2c3c(cccc31)C(=O)c1ccccc1-2	10	0	5	14	.	.	.
O=C(/C=C/c1ccccc1Cl)Nn1cnc2ccccc2c1=O	6	-5	-4	5	-5	.	.
SMILES	PAFAH2 inh	TCR CD3 inh	PAFAH1B2 FP inh	PAFAH1B3 inh	pPAFAH FP inh	BSA TAMRA ctr	TCR-CD3 conf
CCN(CC)c1ccc(C(=O)c2ccccc2C(=O)O)c(O)c1	13	40*	14	13	5	56*	36*
Cc1[nH]n(-c2ccccc2)c(=O)c1N=Nc1ccccc1O	23	28*	3	17	.	-4	20*
CC(=O)Nc1ccc(Nc2c3c4c(cccc4n(C)c2=O)C(=O)c2ccccc2-3)cc1	14	21*	14	11	33*	55*	37*
COc1cc(OC)cc(C(=O)N/N=C/c2ccc(OC)c(COc3ccc4ccccc4c3)c2)c1	-76	40*	-37	-62	-21	9	35*
O=C1c2ccccc2C(=O)N1C1C=CC=CC=C1	.	6	.	.	.	.	.
O=C(NNC(=O)c1ccccc1O)c1ccc(S(=O)(=O)Nc2ccccc2)cc1	11	29*	4	4	17	-19	9
COc1ccc(S(=O)(=O)Nc2cccc(Cl)c2)cc1OC	4	-1	5	7	10	.	.
Cc1cc(C(=O)OCC(=O)Nc2ccc(F)cc2[N+](=O)[O-])c2ccccc2n1	-1	1	1	10	5	.	.
CCN(CC)S(=O)(=O)c1cccc(NC(=O)COC(=O)c2cncc(Br)c2)c1	-2	4	0	4	8	.	.
COc1ccc(C(=O)OCC(=O)Nc2ncc([N+](=O)[O-])s2)cc1OC	40*	21*	9	30*	24	-19	8
O=C(NNc1ccc([N+](=O)[O-])cc1[N+](=O)[O-])c1ccco1	4	.	5	0	7	.	.
O=C(NNC(=S)NC(=O)c1ccccc1)c1cccnc1	-1	9	3	-3	-3	.	.
O=C(Nc1cccc2[nH]ncc12)NS(=O)(=O)c1ccccc1	6	58*	9	5	11	35*	27*
Cc1ccc(NS(=O)(=O)c2ccc(Cl)c(C(=O)Nc3ccccc3-c3nc4ccccc4[nH]3)c2)cc1C	-61	78*	-51	-112	11	18	37*
CN1OC[C@@H]2CN(C(=O)C3CCCCC3)[C@H](c3ccc(N4CCCCC4)cc3)C[C@@H]21	.	4	.	.	.	.	.
CCCCn1c(N)c(N(CCOC)C(=O)CSc2n[nH]c(-c3ccc(C)cc3)n2)c(=O)[nH]c1=O	7	4	0	4	5	.	.
COc1c(/C=C2\SC(=Nc3ccccc3Cl)NC2=O)cccc1[N+](=O)[O-]	20	-8	6	10	17	.	.
NNC(=O)c1oc2nc(-c3ccco3)cc(-c3ccco3)c2c1N	.	25*	.	.	34*	-2	14
CCCn1c(C)c(CC(=O)Nc2ccc(N(C)c3ccccn3)cc2)c2ccccc21	.	0	.	.	.	.	.
COC(=O)[C@@]1(Cc2ccc(OC)cc2)[C@H]2c3cc(C(=O)N4CCCC4)n(Cc4ccc(C)o4)c3C[C@H]2CN1C(=O)c1ccccc1	.	60*	.	.	.	0	-3
Cc1ccc(S(=O)(=O)N2CC(CBr)=CCC2c2ccccc2)cc1 (stereo unspecified)	.	3	.	.	.	.	.
COc1ccc(/C=C/C(=O)NC(=S)NNC(=O)c2cccnc2)cc1OC	3	27*	-1	6	3	-7	18
O=C(NNC(=S)NC(=O)c1cccc([N+](=O)[O-])c1)c1ccc(Br)cc1	6	20*	-1	6	10	-7	17
